Each structure is given as a SMILES string. Records with an inconclusive call do not appear. Entries that show only a call come without a potency. More than one record can exist for a structure, and the calls need not agree. The source made the active and inactive calls. The call rests on the fitted dose curve; in most records, active means well fitted curve in the direction sought with a large enough effect in the repeat runs; inconclusive means weak or mixed curves; inactive means no such curve, though single readings can be large; an effect the other way counts as inactive or inconclusive.
Potency means the concentration at half of the fitted maximal effect.

Chain of Nuclear receptor subfamily 1 group I member 3 (Homo sapiens) (Q14994 whole entry, looked up): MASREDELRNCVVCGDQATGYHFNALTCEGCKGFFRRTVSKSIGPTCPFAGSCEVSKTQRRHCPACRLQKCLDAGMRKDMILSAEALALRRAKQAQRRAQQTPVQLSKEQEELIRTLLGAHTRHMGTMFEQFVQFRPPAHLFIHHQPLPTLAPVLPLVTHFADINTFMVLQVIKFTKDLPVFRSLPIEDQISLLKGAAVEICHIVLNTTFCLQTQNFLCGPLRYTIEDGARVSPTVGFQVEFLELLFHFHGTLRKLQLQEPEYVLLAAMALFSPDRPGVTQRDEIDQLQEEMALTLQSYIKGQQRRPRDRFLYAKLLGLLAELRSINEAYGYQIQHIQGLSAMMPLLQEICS

The target in the first experiment is Nuclear receptor subfamily 1 group I member 3 (Homo sapiens) (UniProt Q14994). Description: qHTS assay to identify small molecule antagonists of the constitutive androstane receptor (CAR) signaling pathway (AID 1224838). Further: nearly all actives have a fitted effect of over 40% in size. The following applies: HepG2-CYP2B6-hCAR luciferase, CITCO-stimulated, 24 h; series mostly up to 92.4 µM. The method, boiled down:
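Inhibition of CITCO-driven (50 nM final) CYP2B6 reporter expression is measured in HepG2 cells stably carrying hCAR. Fifteen compound concentrations are applied for 24 h at 37 C, followed by luciferase luminescence.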
In the case of `CC(C)n1nc(-c2cc3cc(O)ccc3[nH]2)c2c(N)ncnc21`, the Potency is 15 µM (active).

For the compound `O=C(Nc1cccc(C(F)(F)F)c1)c1cc(Br)cc(Br)c1O`, the Potency was 15.4 µM (active).

As for `Oc1ccc(Cl)cc1Sc1cc(Cl)ccc1O`, the Potency is 68.5 µM (active).

Take `CCCCN1C(=O)[C@@H]([C@H](O)C2CCCCC2)NC(=O)C12CCN(Cc1ccc(Oc3ccc(C(=O)O)cc3)cc1)CC2`: the Potency entry was “inactive”.

With `Cc1[nH]cnc1C[C@H]1CCc2c(C)c3ccccc3n2C1=O`, the Potency is 59.6 µM (active).

As to `Oc1ccc(N=Nc2ccccc2)cc1`, the Potency entry is “inactive”.

With `CCCC(=O)OC[C@@H](OC(=O)CCC)[C@@H](OC(=O)CCC)[C@H](Cn1c2nc(=O)[nH]c(=O)c-2nc2cc(C)c(C)cc21)OC(=O)CCC`, the Potency was 29.8 µM (active).

Regarding `Cc1cc(=O)oc2cc(N(C)C)ccc12`, the Potency entry is “inactive”.

Consider `O=C1c2c(O)ccc(Nc3ccc(CCO)cc3)c2C(=O)c2c([N+](=O)[O-])ccc(O)c21`, for which the Potency result was “inactive”.

Consider `CC[C@@]1(O)C(=O)OCc2c1cc1n(c2=O)Cc2cc3c(CN(C)C)c(O)ccc3nc2-1`, for which the Potency was 0.15 µM (active).

On to `NC(=NCCCCCCN=C(N)/N=C(\N)Nc1ccc(Cl)cc1)/N=C(\N)Nc1ccc(Cl)cc1`, for which the Potency is 60.8 µM (active) and inactive.

As to `Nc1ccccc1O`, the Potency result was “inactive”.

For the compound `Nc1ccc2c3c(cccc13)-c1ccccc1-2`, the Potency result is “inactive”.

Consider `OCCN(CCO)c1nc(N2CCCCC2)c2nc(N(CCO)CCO)nc(N3CCCCC3)c2n1`, for which the Potency result is “inactive”.

Turning to `CC(C)(C)C1CCC(CC2=C(O)c3ccccc3C(=O)C2=O)CC1` (centres undefined), the Potency result was “inactive”.

As for `C/C=C1/C(=O)C[C@H]2[C@@H]3CCC4=CC(=O)CC[C@]4(C)[C@H]3CC[C@]12C`, the Potency result was “inactive”.

For the compound `ON=C1CCCC1`, the Potency entry was “inactive”.

As to `Nc1ccc2cc(S(=O)(=O)O)cc(O)c2c1N=Nc1ccccc1C(F)(F)F`, the Potency entry was “inactive”.

For `CS(=O)(=O)CCNCc1ccc(-c2ccc3ncnc(Nc4ccc(OCc5cccc(F)c5)c(Cl)c4)c3c2)o1`, the Potency result was “inactive”.

Take `CCN(CCC#N)c1ccc(N=Nc2c(Cl)cc([N+](=O)[O-])cc2Cl)cc1`: the Potency result is “inactive”.

Take `O=C(Oc1cccc2cccnc12)c1ccccc1`: the Potency was 0.001 µM (active).

Another experiment shares this target. Description: qHTS assay to identify small molecule agonists of the constitutive androstane receptor (CAR) signaling pathway (AID 1224839). Further: nearly all actives have a fitted effect of over 15% in size. The following applies: HepG2 hCAR CYP2B6-luciferase, agonist mode, 24 h; series mostly up to 92.4 µM. The method, boiled down:
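A 15-concentration quantitative screen uses HepG2 cells co-transfected stably with human CAR and CYP2B6-2.2kb reporter. Treatment lasts 24 h with 0.75 uM PK11195 final present; ONE-Glo luminescence is the signal.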
Take `CC(C)n1nc(-c2cc3cc(O)ccc3[nH]2)c2c(N)ncnc21`: the Potency result was “inactive”.

Turning to `O=C(Nc1cccc(C(F)(F)F)c1)c1cc(Br)cc(Br)c1O`, the Potency entry was “inactive”.

With `CCCCCCCCCCCCCCCC[N+](C)(C)CCN(Cc1ccc(OC)cc1)c1ncccn1`, the Potency result is “inactive”.

In the case of `Oc1ccc(Cl)cc1Sc1cc(Cl)ccc1O`, the Potency entry is “inactive”.

`CCCCN1C(=O)[C@@H]([C@H](O)C2CCCCC2)NC(=O)C12CCN(Cc1ccc(Oc3ccc(C(=O)O)cc3)cc1)CC2`: the Potency result was “inactive”.

Regarding `Cc1[nH]cnc1C[C@H]1CCc2c(C)c3ccccc3n2C1=O`, the Potency result is “inactive”.

As for `COc1cc(-c2nc(NC(=O)c3cc4cc(C)cc(C)c4n3CC(=O)O)sc2CCC2CCCCC2)c(OC)cc1Cl`, the Potency entry is “inactive”.

On to `Oc1ccc(N=Nc2ccccc2)cc1`, for which the Potency was 27.7 µM (active).

For the compound `CCCC(=O)OC[C@@H](OC(=O)CCC)[C@@H](OC(=O)CCC)[C@H](Cn1c2nc(=O)[nH]c(=O)c-2nc2cc(C)c(C)cc21)OC(=O)CCC`, the Potency result is “inactive”.

On to `Cc1cc(=O)oc2cc(N(C)C)ccc12`, for which the Potency was 61.1 µM (active).

Consider `CCOC(=O)c1nc(C(Cl)(Cl)Cl)n(-c2ccc(Cl)cc2Cl)n1`, for which the Potency entry was “inactive”.

Take `O=C1c2c(O)ccc(Nc3ccc(CCO)cc3)c2C(=O)c2c([N+](=O)[O-])ccc(O)c21`: the Potency was 27.3 µM (active).

`NC(=O)C1(N2CCCCC2)CCN(CCCN2c3ccccc3CCc3ccc(Cl)cc32)CC1`: the Potency entry is “inactive”.

On to `CCCCc1oc2ccc(NS(C)(=O)=O)cc2c1C(=O)c1ccc(OCCCN(CCCC)CCCC)cc1`, for which the Potency entry is “inactive”.

For the compound `CC(C)(C)CC(C)(C)c1ccc(O)c(Cc2ccc(Cl)cc2Cl)c1`, the Potency result was “inactive”.

Consider `CC[C@@]1(O)C(=O)OCc2c1cc1n(c2=O)Cc2cc3c(CN(C)C)c(O)ccc3nc2-1`, for which the Potency result was “inactive”.

Consider `COc1ccc(CN2CCN(C(c3ccc(F)cc3)c3ccc(F)cc3)CC2)c(OC)c1OC`, for which the Potency result was “inactive”.

As for `Nc1ccccc1O`, the Potency was 24 µM (active).

Regarding `Nc1ccc2c3c(cccc13)-c1ccccc1-2`, the Potency is 21.9 µM (active).

As for `OCCN(CCO)c1nc(N2CCCCC2)c2nc(N(CCO)CCO)nc(N3CCCCC3)c2n1`, the Potency entry is “inactive”.

Regarding `CC(C)(C)C1CCC(CC2=C(O)c3ccccc3C(=O)C2=O)CC1` (centres undefined), the Potency result is “inactive”.

As to `C/C=C1/C(=O)C[C@H]2[C@@H]3CCC4=CC(=O)CC[C@]4(C)[C@H]3CC[C@]12C`, the Potency is 8.61 µM (active).

With `CN1CCC(Nc2ncc3ncnc(Nc4ccc(F)c(Cl)c4)c3n2)CC1`, the Potency entry was “inactive”.

For the compound `C[C@@H](NCCCc1cccc(C(F)(F)F)c1)c1cccc2ccccc12`, the Potency entry was “inactive”.

As for `Nc1ccc2cc(S(=O)(=O)O)cc(O)c2c1N=Nc1ccccc1C(F)(F)F`, the Potency result is “inactive”.

Consider `CS(=O)(=O)CCNCc1ccc(-c2ccc3ncnc(Nc4ccc(OCc5cccc(F)c5)c(Cl)c4)c3c2)o1`, for which the Potency result is “inactive”.

Regarding `CCN(CCC#N)c1ccc(N=Nc2c(Cl)cc([N+](=O)[O-])cc2Cl)cc1`, the Potency result was “inactive”.

Take `O=C(Oc1cccc2cccnc12)c1ccccc1`: the Potency entry is “inactive”.

The record behind these values is PubChem BioAssay (Tox21).
